Results: PubChem BioAssay (NCATS)
Inconclusive results are not listed. The source made the active and inactive calls. Calls come from the whole dose curve; as a rule, active = well fitted curve in the direction sought with a large enough effect; inconclusive = small, poorly fitted or top-dose-only effect, or another doubt; inactive = no such curve, though single readings can be large; an effect the other way counts as inactive or inconclusive.

Legend:
[1] = Cellular Toxicity (caspase-3) Mesangial (AID 660); conditions: mesangial cells, normalized: DMSO 0%, 100 µM tamoxifen 100%; at 91.7 µM (top of the series);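 note: combined caspase 3 and 7 activity read by Caspase-Glo luminescence; cells exposed to compound for 16 h before the caspase read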
How it was run: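 Seed cells derived from normal human renal glomeruli, incubate 5 h, add compounds across concentrations and incubate 16 h at 37 °C. Caspase 3/7 activation is then quantified by luciferase light, with AC50 derived by Hill modeling.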

[2] = Cellular Toxicity (caspase-3) SK-N-SH (AID 661);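 note: 0% = DMSO basal and 100% = 10 µM staurosporine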
How it was run: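 Cells were seeded and incubated 5 hr at 37 °C, dosed with compound over a concentration range for 16 hr, then given Caspase-Glo 3/7 reagent for 1 hr at room temperature before luminescence reading.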

[3] = Cellular Toxicity (caspase-3) H-4-II-E (AID 663); conditions: H-4-II-E rat hepatoma, scaled: DMSO 0%, 100 µM tamoxifen 100%; at 92.2 µM (top of the series);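 note: cells exposed to compound for 16 hr before readout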
How it was run: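 Caspase 3/7 activation measured by luminescent aminoluciferin substrate cleavage after 16 hr compound treatment of H-4-II-E cells in complete medium. Increase normalized between DMSO (basal) and 100 uM tamoxifen (100%); Hill-equation AC50 from concentration-response.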

[4] = Cellular Toxicity (caspase-3) Hek293 (AID 664); conditions: HEK293 caspase-3 activation, DMSO = 0%, 100 µM tamoxifen = 100%; at 92.2 µM (top of the series);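 note: cells exposed to compound for 16 h at 37 °C before readout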
How it was run: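 qHTS, HEK293 (human embryonic kidney), 16 h cpd exposure in complete medium. Caspase-3/7 activation = luminescence increase; normalized to DMSO/100 uM tamoxifen; Hill-fit AC50.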

[5] = Cellular Toxicity (caspase-3) N2a (AID 665);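 note: compound exposure lasted 16 h at 37 °C before readout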
How it was run: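 Caspase-3/7 activation, measured as increased luminescence from aminoluciferin release, is quantified in mouse N2a cells exposed to compounds for 16 h. Values are normalized to DMSO and 10 uM staurosporine, with AC50 derived by Hill modelling.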

[6] = Cellular Toxicity (caspase-3) NIH 3T3 (AID 666);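 note: 0% = DMSO basal and 100% = 100 µM tamoxifen stimulation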
How it was run: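 Cells were plated at 1000 per well and incubated 5 hr at 37°C, then compound was added for 16 hr. Caspase-Glo 3/7 reagent followed for 20 min at room temperature before luminescence was read.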

[7] = Cellular Toxicity (caspase-3) Renal Proximal Tubule (AID 667); conditions: Potency: caspase-3 activation;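 note: cells exposed to compound for 16 hours at 37 °C before detection; 0% = DMSO basal and 100% = 10 µM staurosporine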
How it was run: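 Luminescent caspase 3/7 signal from peptide-aminoluciferin cleavage measures apoptosis in freshly isolated rat kidney proximal tubule cells after 16 h compound exposure. Concentration-response data are normalized to DMSO and 10 uM staurosporine, and AC50 values come from Hill equation fits.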

[8] = MultiTox-Fluor Cytotoxicity Assay - LYMP1-001 - Dead Cells (AID 946)
How it was run: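 Cytotoxicity as increased dead-cell protease fluorescence (bis-AAF-R110, 485/520 nm), read 60 min after MultiTox-Fluor reagent. Human lymphoblastoid line exposed 16 h; Hill-fitted AC50, with DMSO as 0% and 15 uM tetraoctylammonium bromide as 100%.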

[9] = MultiTox-Fluor Cytotoxicity Assay - LYMP1-001 - Live Cells (AID 947);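 note: 0% = DMSO only and full inhibition = tetraoctylammonium bromide control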
[10] = Cell Viability - LYMP1-002 - Assay at 16 hr (AID 948);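 note: 0% = DMSO alone and full effect = 92 µM tetraoctylammonium bromide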
How it was run: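 LYMP1-002 human lymphoblastoid cells, 2500/well; 5 hr 37 C; cpd 16 hr 37 C; CellTiter-Glo 30 min RT; luminescence (ATP). Concentration-response, Hill-fit AC50. Pos ctrl tetraoctylammonium bromide.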

[11] = MultiTox-Fluor Cytotoxicity Assay - LYMP1-002 - Live Cells (AID 955); note: % is set by controls: 0 for no effect and ±100 for the full control effect
How it was run: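 Cells were seeded at 2500 per well and incubated 5 hr. Compounds were then added for 16 hr at 37 C, followed by MultiTox-Fluor reagent for 60 min at room temperature and fluorescence reading of viable-cell protease signal.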

[12] = MultiTox-Fluor Cytotoxicity Assay - LYMP1-002 - Dead Cells (AID 960); note: nearly all actives have a fitted effect of over 60% in size
How it was run: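 Cells were plated, rested 5 hr, then treated with compound dilution series for 16 hr at 37 C. After adding substrate reagent and 60 min at room temperature, dead-cell protease fluorescence gave concentration-response curves fitted by the Hill equation.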

[13] = MultiTox-Fluor Cytotoxicity Assay - LYMP1-003 - Dead Cells (AID 961); note: nearly all actives have a fitted effect of over 70% in size
How it was run: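 Dead-cell protease release, detected as bis-AAF-R110 fluorescence at 485/520 nm, was measured in LYMP1-003 cells after 16 h compound treatment at 37 C. AC50 values came from Hill-modeled qHTS curves normalized to DMSO (0%) and 15 uM tetraoctylammonium bromide (100%).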

[14] = MultiTox-Fluor Cytotoxicity Assay - LYMP1-003 - Live Cells (AID 962);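 note: cells exposed to compound for 16 hours at 37 °C; 0% = DMSO only and full loss = 92 µM tetraoctylammonium bromide; cytotoxic hits lower the live-cell protease signal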
How it was run: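 Acute cytotoxicity is scored as a drop in live-cell protease activity in human lymphoblastoid LYMP1-003 cells after 16 hr compound exposure at 37 C. AC50 values come from Hill-equation modelling of concentration-response data.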

[15] = Cell Viability - LYMP1-003 - Assay at 24 hr (AID 963);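 note: plate controls were DMSO only for no effect and tetraoctylammonium bromide positive control for full effect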
How it was run: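 Cytotoxicity is scored as a concentration-dependent fall in ATP-linked luciferase signal in human lymphoblastoid LYMP1-003 cells treated 24 hr at 37 C in complete culture medium.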

[16] = Cell Viability - LYMP1-003 - Assay at 40 hr (AID 964); note: % is set by controls: 0 for no effect and ±100 for the full control effect; nearly all actives have a fitted effect of over 60% in size
How it was run: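 Luminescent ATP signal (CellTiter-Glo) served as the viability read-out after 40 hr compound treatment of human lymphoblastoid LYMP1-003 cells at 37 C. Decreases in ATP were fitted with the Hill equation to give AC50.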

[17] = Cell Viability - LYMP2-003 (AID 965);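 note: cells exposed to compounds for 24 h before reading; 0% = DMSO only and full effect = 92 µM tetraoctylammonium bromide; nearly all actives have a fitted effect of over 50% in size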
How it was run: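 CellTiter-Glo luminescence (cellular ATP) after 24 h compound exposure at 37 C in complete medium; 2500 cells/well, 5 h settling beforehand. Concentration-response fitted to standard Hill equation for AC50. Tetraoctylammonium bromide served as positive control.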

[18] = Cell Viability - LYMP2-004 (AID 966);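 note: plate controls were DMSO only for no effect and tetraoctylammonium bromide control for full effect; nearly all actives have a fitted effect of over 65% in size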
How it was run: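 qHTS cytotoxicity: human lymphoblastoid line, 24 hr compound treatment, 37 C, complete medium. Viability read as cellular ATP via luciferase luminescence; tetraoctylammonium bromide served as positive control.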

[19] = biological target: Cytochrome P450 3A4 (Homo sapiens) (UniProt P08684); assay: qHTS Assay for Inhibitors and Substrates of Cytochrome P450 3A4 (AID 884); note: % is set by controls: 0 for no effect and ±100 for the full control effect; nearly all actives have a fitted effect of over 50% in size
How it was run: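 Luminescent readout of luciferin produced by CYP3A4 (20 nM) dealkylation of Luciferin-PPXE, 25 uM (its KM). NADPH-driven reaction ran 60 min at RT after 10 min compound preincubation; data scaled to 57 uM ketoconazole as 100% inhibition.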

[20] = Cell Viability - LYMP2-001 (AID 921);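 note: 0% = DMSO only and full inhibition = tetraoctylammonium bromide control wells; nearly all actives have a fitted effect of over 70% in size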
How it was run: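 CellTiter-Glo luminescence (intracellular ATP) after 24 hr compound exposure at 37 C, 2500 lymphoblastoid cells/well in complete medium. AC50 fitted with standard Hill equation; tetraoctylammonium bromide positive control.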

Chain of Cytochrome P450 3A4 (Homo sapiens) (P08684 whole entry, looked up): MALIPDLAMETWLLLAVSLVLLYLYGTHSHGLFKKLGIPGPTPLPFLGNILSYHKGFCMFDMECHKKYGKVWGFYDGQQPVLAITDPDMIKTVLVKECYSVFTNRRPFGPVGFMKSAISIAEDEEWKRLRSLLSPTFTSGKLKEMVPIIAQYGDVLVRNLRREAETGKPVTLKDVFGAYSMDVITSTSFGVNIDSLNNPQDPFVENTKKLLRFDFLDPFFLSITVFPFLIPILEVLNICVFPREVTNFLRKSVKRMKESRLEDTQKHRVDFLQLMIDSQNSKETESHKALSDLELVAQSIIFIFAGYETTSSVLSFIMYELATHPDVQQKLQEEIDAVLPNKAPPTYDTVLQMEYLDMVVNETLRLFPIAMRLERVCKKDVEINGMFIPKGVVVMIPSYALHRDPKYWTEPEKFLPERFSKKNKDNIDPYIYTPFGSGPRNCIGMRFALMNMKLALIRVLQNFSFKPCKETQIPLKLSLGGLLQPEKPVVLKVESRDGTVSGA

CC(=O)c1cc(C)oc1C
inactive: caspase-3 activation [1] 0.543% | outcome [2] | caspase-3 activation [3] -0.25% | caspase-3 activation [4] 0.799% | outcome [5] | outcome [6] | Potency [7] | outcome [8] | outcome [9] | outcome [10] | outcome [11] | outcome [12] | Potency [13] | Potency [14] | Potency [15] | Potency [16] | Potency [17] | Potency [18]

CC(=O)CC(C)C
inactive: caspase-3 activation [1] 0.196% | outcome [2] | caspase-3 activation [3] 1.31% | caspase-3 activation [4] -0.532% | outcome [5] | outcome [6] | Potency [19] | Potency [20] | outcome [8] | outcome [9] | outcome [10] | outcome [11] | outcome [12] | Potency [13] | Potency [14] | Potency [15] | Potency [16] | Potency [17] | Potency [18]

C[C@@H]1O[C@@H](O[C@@H]2[C@@H](O)[C@H](OCCc3ccc(O)c(O)c3)O[C@H](CO[C@@H]3O[C@H](CO)[C@@H](O)[C@H](O)[C@H]3O)[C@H]2OC(=O)/C=C/c2ccc(O)c(O)c2)[C@H](O)[C@H](O)[C@H]1O
inactive: caspase-3 activation [1] -1.14% | outcome [2] | caspase-3 activation [3] -0.514% | caspase-3 activation [4] -1.55% | outcome [5] | outcome [6] | Potency [20] | outcome [8] | outcome [9] | outcome [10] | outcome [11] | outcome [12] | Potency [14] | Potency [15] | Potency [16] | Potency [17] | Potency [18]

Cc1ccc2cccnc2c1
inactive: caspase-3 activation [1] 0.42% | outcome [2] | caspase-3 activation [3] -0.588% | caspase-3 activation [4] 5.55% | outcome [5] | outcome [6] | Potency [19] | Potency [20] | outcome [8] | outcome [9] | outcome [10] | outcome [11] | outcome [12] | Potency [13] | Potency [14] | Potency [15] | Potency [16] | Potency [17] | Potency [18]

O=C(Cl)c1ccccc1[N+](=O)[O-]
inactive: caspase-3 activation [1] -1.02% | outcome [2] | caspase-3 activation [3] 1.33% | caspase-3 activation [4] 1.55% | outcome [5] | outcome [6] | Potency [19] | Potency [20] | outcome [8] | outcome [9] | outcome [10] | outcome [11] | outcome [12] | Potency [13] | Potency [14] | Potency [15] | Potency [16] | Potency [17] | Potency [18]

NCCCCCCN
inactive: caspase-3 activation [1] 0.654% | outcome [2] | caspase-3 activation [3] 1.31% | caspase-3 activation [4] -1.45% | outcome [5] | outcome [6] | Potency [7] | outcome [8] | outcome [9] | outcome [10] | outcome [11] | outcome [12] | Potency [13] | Potency [14] | Potency [15] | Potency [16] | Potency [17] | Potency [18]

O=P(O)(OCc1ccccc1)OCc1ccccc1
inactive: caspase-3 activation [1] -0.354% | outcome [2] | caspase-3 activation [3] 1.06% | caspase-3 activation [4] -1.18% | outcome [5] | outcome [6] | Potency [19] | Potency [20] | outcome [8] | outcome [9] | outcome [10] | outcome [11] | outcome [12] | Potency [13] | Potency [14] | Potency [15] | Potency [16] | Potency [17] | Potency [18]

NC(=O)NC(N)=O
inactive: caspase-3 activation [1] -0.43% | outcome [2] | caspase-3 activation [3] -0.188% | caspase-3 activation [4] 0.826% | outcome [5] | outcome [6] | Potency [19] | Potency [20] | outcome [8] | outcome [9] | outcome [10] | outcome [11] | outcome [12] | Potency [13] | Potency [14] | Potency [15] | Potency [16] | Potency [17] | Potency [18]

Cc1ccc2ncccc2c1
inactive: caspase-3 activation [1] 0.979% | outcome [2] | caspase-3 activation [3] 0.47% | caspase-3 activation [4] 0.475% | outcome [5] | outcome [6] | Potency [19] | Potency [20] | outcome [8] | outcome [9] | outcome [10] | outcome [11] | outcome [12] | Potency [13] | Potency [14] | Potency [15] | Potency [16] | Potency [17] | Potency [18]

C=CC(=O)OCCCC
inactive: caspase-3 activation [1] 0.429% | outcome [2] | caspase-3 activation [3] -0.465% | caspase-3 activation [4] 0.453% | outcome [5] | outcome [6] | Potency [7] | Potency [20] | outcome [9] | outcome [10] | outcome [11] | outcome [12] | Potency [13] | Potency [14] | Potency [15] | Potency [16] | Potency [17] | Potency [18]

BrC(Br)C(Br)Br
inactive: caspase-3 activation [1] -0.634% | outcome [2] | caspase-3 activation [3] 0.661% | caspase-3 activation [4] -0.575% | outcome [5] | outcome [6] | Potency [20] | outcome [8] | outcome [10] | outcome [11] | outcome [12] | Potency [13] | Potency [14] | Potency [15] | Potency [16] | Potency [17]

O=Cc1cccc(Br)c1
inactive: caspase-3 activation [1] 1.82% | outcome [2] | caspase-3 activation [3] 2.2% | caspase-3 activation [4] 4.91% | outcome [5] | outcome [6] | Potency [19] | Potency [20] | outcome [8] | outcome [9] | outcome [10] | outcome [11] | outcome [12] | Potency [13] | Potency [14] | Potency [15] | Potency [16] | Potency [17] | Potency [18]

ClC/C=C/CCl
inactive: caspase-3 activation [1] 0.143% | outcome [2] | caspase-3 activation [3] 3.85% | caspase-3 activation [4] 1.61% | outcome [5] | outcome [6] | outcome [8] | outcome [9] | outcome [10] | outcome [11] | outcome [12] | Potency [13] | Potency [14] | Potency [15] | Potency [16] | Potency [17]

CCOC(=O)OCC
inactive: caspase-3 activation [1] -0.584% | outcome [2] | caspase-3 activation [3] -0.0213% | caspase-3 activation [4] -2.59% | outcome [5] | outcome [6] | Potency [7] | outcome [8] | outcome [9] | outcome [10] | outcome [11] | outcome [12] | Potency [13] | Potency [14] | Potency [15] | Potency [16] | Potency [17]
